# Only a selection was taken, and hits are over-represented in it overall.
# ERK EGF inh: EGF-driven ERK pathway inhibition | HEK293-V1b, EGF-stimulated phospho-ERK AlphaScreen | Potency, µM (titrated, usually from 11.5 µM), inactives show at the top dose activity change, negative = inhibition, most hits filed as inhibitors | 130,000 compounds, 0.41% hits | AID 1454; active = well fitted inhibition curve with a large enough effect;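 also: plate controls were stimulated vehicle wells for no effect and unstimulated vehicle basal for full effect; nearly all actives have a fitted effect of over 55% in size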
#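 Readout: AlphaScreen signal for phosphorylated ERK in lysed HEK293 cells stably expressing V1b. Stimulus 25 nM EGF, 5 min, following 30 min compound exposure. Data scaled to DMSO basal and full EGF activation.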
# * hit, by the source's call; ! = not confirmed by another sample; [ ] = remark or other dose. Potency is read from the fitted curve at half-maximal effect.
SMILES,ERK EGF inh
c1ccc(N2CCC3(CCNCC3)CC2)cc1,-8%
CNc1ccc2oc(C[C@H]3O[C@@]4(CC[C@H]3C)O[C@H]([C@H](C)C(=O)c3ccc[nH]3)[C@H](C)C[C@H]4C)nc2c1C(=O)O,14µM*!
C[C@H](CCC(=O)O)[C@H]1CC[C@@H]2[C@H]3CC[C@H]4C[C@@H](O)CC[C@@]4(C)[C@H]3CC[C@]21C,6%[25.7 µM]
C[C@H]1O[C@@H](O[C@H]2[C@@H](O)C[C@H](O[C@H]3[C@@H](O)C[C@H](O[C@H]4CC[C@]5(C)C6CC[C@]7(C)[C@@H](C8=CC(=O)OC8)CC[C@]7(O)C6CC[C@@H]5C4)O[C@@H]3C)O[C@@H]2C)C[C@H](O)[C@@H]1O (stereo partly specified),-5%
COP(=S)(OC)Oc1ccc([N+](=O)[O-])cc1,19%
CN(C)c1ccc(/C=C2\C(=O)NC(=O)N(Cc3ccc(F)cc3)C2=O)cc1,5%[57.5 µM]
COC(=O)C1=CO[C@@H](C)[C@@H]2CN3CC[C@]4(C(=O)Nc5c4ccc(OC)c5OC)[C@H]3C[C@H]12,-5%
ClC1=C(Cl)C(Cl)=C(Cl)C1=C/C=C/c1ccccc1,11µM*
CCN(CC)c1ncnc2c1ncn2[C@@H]1O[C@@H](COP(=O)(O)OP(=O)(O)C(Br)(Br)P(=O)(O)O)[C@H](O)[C@H]1O,8%
Cc1cc(C=C2C(=O)NC(=S)NC2=O)c(C)n1-c1ccc2c(c1)OCO2,4%
NC(=NCCc1ccc(I)cc1)SCCCc1cnc[nH]1,2%
CC[C@@H](CO)NC(=O)[C@H]1C=C2c3cccc4c3c(cn4C)C[C@H]2N(C)C1,6%
CC(C)CC(N)C1(c2ccc(Cl)cc2)CCC1 (stereo unspecified),-12%
C=CCN1C[C@H](C)N([C@H](c2ccc(C(=O)N(CC)CC)cc2)c2cccc(O)c2)C[C@H]1C,-14%
COC(=O)C1(C)C=C2C(=C(C)C(=O)C2C)CN1 (stereo unspecified),3%
C=C(CC1CC(O)[C@]2(C)OC3CC4OC5C[C@]6(C)O[C@]7(C)CCC8OC9C[C@]%10(C)OC%11C(C)=CC(=O)OC%11CC%10OC9C[C@@H](C)C8OC7CC6O[C@]5(C)C/C=C\C4OC3CC2O1)C(=O)O (stereo partly specified),-12%[57.5 µM]
COC(=O)C12CC3=C[C@H](CC3=O)Cc3ccccc3[C@@H]1CNC2=O (stereo partly specified),-2%
COC(=O)C12CC3=CCC4C(=O)N(c5ccccc5)C(=O)C4C3Cc3ccccc3[C@@H]1CNC2=O (stereo partly specified),0%
CC(=O)O[C@@H]1C[C@@]2(C)C(c3ccoc3)C[C@H]3O[C@]32[C@]2(C)C(=O)C(O)=C3C(C)(C)C(=O)C=C[C@]3(C)C12 (stereo partly specified),-15%
CCNC(=O)[C@@H]1O[C@@H](n2cnc3c(N)ncnc32)[C@H](O)[C@H]1O,-14%
C=C(C)CN1CC[C@@]23c4c5ccc(O)c4O[C@H]2c2[nH]c4ccccc4c2C[C@]3(O)[C@@H]1C5,-12%
NC(=O)c1cn(C2OC(CO)C(O)C2O)c2ncnc(N)c12 (stereo unspecified),-2%
Cc1nn(C(C)(C)C)c(C)c1/C=N/OC(=O)Nc1ccc(Cl)c(Cl)c1,32µM*
O=C1CCC[C@H]2[C@H]3CCCN4CCCC(=CN12)[C@@H]34,-12%
CC1OC(=O)C(C(C)C)NC(=O)C(C(C)C)OC(=O)C(C(C)C)NC(=O)C(C)OC(=O)C(C(C)C)NC(=O)C(C(C)C)OC(=O)C(C(C)C)NC(=O)C(C)OC(=O)C(C(C)C)NC(=O)C(C(C)C)OC(=O)C(C(C)C)NC1=O (stereo unspecified),7%
SMILES,ERK EGF inh
CC1=C(O)C(=O)[C@H]2O[C@@H]2C1=O,-3%
O=C1NC(=O)C(=Cc2csc3ccccc23)C(=O)N1,-7%[57.5 µM]
C=C1C(=O)O[C@@H]2C[C@@H](C)[C@@H]3C=CC(=O)[C@@]3(C)[C@@H](OC(=O)CC(=O)O[C@H]3[C@@H]4C(=C)C(=O)O[C@@H]4C[C@@H](C)[C@@H]4C=CC(=O)[C@]43C)[C@H]12,4.5µM*
Cc1ccsc1C(=O)C1CCCN(Cc2sc(N(C)C)nc2Cl)C1 (stereo unspecified),20µM*
CN1C2CCC1/C(=C/c1ccccn1)C(=O)/C2=C\c1ccccn1,14µM*
C[C@H](N)Cc1c[nH]c2ccc(OCc3cccs3)cc12,-2%
CN(C(=O)Cc1ccc(Cl)c(Cl)c1)[C@H](CN1CCCC1)c1cccc(N=C=S)c1,4%
Cc1nn(Cc2ccccc2)c(C)c1C=C1C(=O)NC(=S)NC1=O,5%
C=C(C)CN1CC[C@]23c4c5ccc(O)c4O[C@H]2c2[nH]c4ccccc4c2C[C@@]3(O)C1C5,16µM*
O[N+]1=CC=CCC1=S.On1ccccc1=S.[Zn],20µM*
C=C1C(=O)O[C@H]2C[C@@H](C)[C@@H]3C=CC(=O)[C@@]3(C)C[C@H]12,1%[57.5 µM]
CC(=O)Oc1c2c(c(CC=C(C)C)c3c1C(=O)C1=CC4CC5C(C)(C)OC(C/C=C(\C)C(=O)O)(C4=O)[C@]15O3)OC(C)(CCC=C(C)C)C=C2 (stereo partly specified),13µM*
Cc1ccsc1C(=O)C1CCCN(Cc2ccccc2O)C1 (stereo unspecified),-5%
CN(C)c1ccc(C=C2C(=O)NC(=S)NC2=O)cc1[N+](=O)[O-],4%
c1ccc(Cn2ccnc2)cc1,-12%[57.5 µM]
Cc1ccsc1C(=O)C1CCCN(Cc2cnc(N(C)C)s2)C1 (stereo unspecified),-2%
O=C1C=C2C=CC3C[C@@]2(O1)C1CCCCN31 (stereo partly specified),2%
CCN(CC)c1ccc(C=C2C(=O)NC(=S)NC2=O)cc1,28µM*
CCCCC/C=C\C/C=C\C/C=C\CCCCC(=O)NCCc1ccc(O)c(O)c1,-4%
CN1CC[C@@]2(c3cccc(O)c3)Cc3nc4ccccc4cc3C[C@H]2C1,18%
C#CCN1C(C)=C(C(=O)CCO)[C@@H](c2cccc(-n3oo3)c2)C(C(=O)OC)=C1C,-9%
CCCCCCCCCCCCCCC[C@@H](O)[C@@H](N)COP(=O)(O)O,-17%
C[C@]12[C@H](O)CC3C(CC[C@@H]4C[C@@H](O)CC[C@]34C)[C@@]1(O)CC[C@@H]2C1=CC(=O)OC1 (stereo partly specified),-13%
Clc1ccc(COC(Cn2ccnc2)c2ccc(Cl)cc2Cl)cc1 (stereo unspecified),28µM*
C[C@]12N[C@@H](Cc3ccccc31)c1ccccc12,-8%
CC[C@@H]1CN2CCc3cc(OC)c(OC)cc3[C@@H]2C[C@@H]1C[C@H]1NCCc2cc(OC)c(OC)cc21,-7%
C=C(C)C1Cc2c(ccc3c2OC2COc4cc(OC)c(OC)cc4C2C3=O)O1 (stereo unspecified),8%

# Screening data (PubChem BioAssay)
